# Assay results published in PubChem BioAssay AID1159580 (chemical genetic matrix, 2015).
# Hit rate of the full screen: of about 5,500 compounds, about 2,000 (36%) were called active. Not shown: some 18% with an inconclusive outcome. Some of the results follow. Values without a mark were called inactive. Cut-off read from the data, not from the text of the source: active = normalized growth mostly below about 0.91 (no sharp cut-off); inconclusive = no clear call, values can overlap the other calls; inactive = mostly above about 0.92.
# Assay: chemical genetic growth profiling, strain panel (AID 1159580);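 note: tested at 20 µM; growth read once vehicle control cultures reached saturation at 30 °C; 1 = growth at the plate median or of vehicle wells; lower values mean less growth of the strain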
# Details: growth OD
smiles,measurement,setting,value
COc1ccc2oc3ccccc3c(=O)c2c1,normalized growth,"S. cerevisiae deletion strains, locus YJL187C, strain SWE1, active compounds read low",0.834 (active)
same,normalized growth,"S. cerevisiae deletion strains, locus YJR043C, strain POL32, active compounds read low",0.932
same,normalized growth,"S. cerevisiae deletion strains, locus YJR075W, strain HOC1, active compounds read low",0.885
same,normalized growth,"S. cerevisiae deletion strains, locus YKL009W, strain mrt4, active compounds read low",0.886
same,normalized growth,"S. cerevisiae deletion strains, locus YKL068W, active compounds read low",0.949
same,normalized growth,"S. cerevisiae deletion strains, locus YKL085W, strain MDH1 (second series), active compounds read low",0.914 (active)
same,normalized growth,"S. cerevisiae deletion strains, locus YKL085W, strain MDH1, active compounds read low",0.914 (active)
same,normalized growth,"S. cerevisiae deletion strains, locus YKL160W, strain elf1, active compounds read low",0.823 (active)
same,normalized growth,"S. cerevisiae deletion strains, locus YKL190W, strain CNB1, active compounds read low",0.922
same,normalized growth,"S. cerevisiae deletion strains, locus YKR001C, strain vps1, active compounds read low",0.526 (active)
same,normalized growth,"S. cerevisiae deletion strains, locus YKR026C, strain gcn3, active compounds read low",0.927
same,normalized growth,"S. cerevisiae deletion strains, locus YKR091W, strain srl3, active compounds read low",0.945
same,normalized growth,"S. cerevisiae deletion strains, locus YLL001W, strain dnm1, active compounds read low",0.875 (active)
same,normalized growth,"S. cerevisiae deletion strains, locus YLL026W, active compounds read low",0.879 (active)
same,normalized growth,"S. cerevisiae deletion strains, locus YLL041C, strain sdh2, active compounds read low",0.937
same,normalized growth,"S. cerevisiae deletion strains, locus YLR027C, strain aat2, active compounds read low",0.855 (active)
same,normalized growth,"S. cerevisiae deletion strains, locus YLR039C, strain RIC1, active compounds read low",0.486 (active)
same,normalized growth,"S. cerevisiae deletion strains, locus YLR058C, strain SHM2, active compounds read low",0.861 (active)
same,normalized growth,"S. cerevisiae deletion strains, locus YLR102C, strain apc9, active compounds read low",0.907 (active)
same,normalized growth,"S. cerevisiae deletion strains, locus YLR221C, strain rsa3, active compounds read low",0.821 (active)
same,normalized growth,"S. cerevisiae deletion strains, locus YLR258W, strain gsy2, active compounds read low",0.871 (active)
same,normalized growth,"S. cerevisiae deletion strains, locus YLR262C, strain YPT6 (second series), active compounds read low",0.597 (active)
same,normalized growth,"S. cerevisiae deletion strains, locus YLR262C, strain YPT6, active compounds read low",0.577 (active)
same,normalized growth,"S. cerevisiae deletion strains, locus YLR268W, strain sec22, active compounds read low",0.84 (active)
same,normalized growth,"S. cerevisiae deletion strains, locus YLR320W, strain mms22, active compounds read low",0.464 (active)
same,normalized growth,"S. cerevisiae deletion strains, locus YLR330W, strain CHS5, active compounds read low",0.854 (active)
same,normalized growth,"S. cerevisiae deletion strains, locus YLR342W, strain FKS1 (second series), active compounds read low",0.945
same,normalized growth,"S. cerevisiae deletion strains, locus YLR342W, strain FKS1, active compounds read low",0.952
same,normalized growth,"S. cerevisiae deletion strains, locus YLR357W, strain rsc2, active compounds read low",1.09
same,normalized growth,"S. cerevisiae deletion strains, locus YLR370C, strain arc18, active compounds read low",0.946
same,normalized growth,"S. cerevisiae deletion strains, locus YLR371W, strain rom2, active compounds read low",0.7 (active)
same,normalized growth,"S. cerevisiae deletion strains, locus YLR384C, strain iki3, active compounds read low",0.912 (active)
same,normalized growth,"S. cerevisiae deletion strains, locus YLR418C, strain cdc73, active compounds read low",0.659 (active)
same,normalized growth,"S. cerevisiae deletion strains, locus YML016C, strain PPZ1, active compounds read low",0.881 (active)
same,normalized growth,"S. cerevisiae deletion strains, locus YML032C, strain rad52, active compounds read low",0.755 (active)
same,normalized growth,"S. cerevisiae deletion strains, locus YML120C, strain ndi1, active compounds read low",0.742 (active)
same,normalized growth,"S. cerevisiae deletion strains, locus YML124C, strain tub3, active compounds read low",0.902 (active)
same,normalized growth,"S. cerevisiae deletion strains, locus YMR058W, strain fet3, active compounds read low",0.86 (active)
same,normalized growth,"S. cerevisiae deletion strains, locus YMR078C, strain ctf18, active compounds read low",0.852 (active)
same,normalized growth,"S. cerevisiae deletion strains, locus YMR125W, strain sto1, active compounds read low",0.713 (active)
same,normalized growth,"S. cerevisiae deletion strains, locus YMR129W, active compounds read low",0.95
same,normalized growth,"S. cerevisiae deletion strains, locus YMR205C, strain PFK2, active compounds read low",0.78 (active)
same,normalized growth,"S. cerevisiae deletion strains, locus YMR223W, strain ubp8, active compounds read low",0.84 (active)
same,normalized growth,"S. cerevisiae deletion strains, locus YMR231W, strain pep5, active compounds read low",0.915 (active)
same,normalized growth,"S. cerevisiae deletion strains, locus YMR307W, strain GAS1, active compounds read low",0.845
same,normalized growth,"S. cerevisiae deletion strains, locus YNL067W, strain RPL9B, active compounds read low",0.874
same,normalized growth,"S. cerevisiae deletion strains, locus YNL071W, strain lat1, active compounds read low",0.421 (active)
same,normalized growth,"S. cerevisiae deletion strains, locus YNL128W, strain TEP1, active compounds read low",0.815 (active)
same,normalized growth,"S. cerevisiae deletion strains, locus YNL209W, strain ssb2, active compounds read low",0.934
same,normalized growth,"S. cerevisiae deletion strains, locus YNL233W, strain BNI4, active compounds read low",0.81 (active)
same,normalized growth,"S. cerevisiae deletion strains, locus YNL248C, strain rpa49, active compounds read low",0.397 (active)
same,normalized growth,"S. cerevisiae deletion strains, locus YNL250W, strain rad50, active compounds read low",0.866 (active)
same,normalized growth,"S. cerevisiae deletion strains, locus YNL271C, strain bni1, active compounds read low",0.874 (active)
same,normalized growth,"S. cerevisiae deletion strains, locus YNL298W, strain CLA4, active compounds read low",0.869 (active)
same,normalized growth,"S. cerevisiae deletion strains, locus YNL307C, strain MCK1, active compounds read low",0.569 (active)
same,normalized growth,"S. cerevisiae deletion strains, locus YNL322C, strain KRE1 (second series), active compounds read low",0.992
same,normalized growth,"S. cerevisiae deletion strains, locus YNR049C, strain mso1, active compounds read low",0.947
same,normalized growth,"S. cerevisiae deletion strains, locus YNR052C, strain pop2, active compounds read low",0.874 (active)
same,normalized growth,"S. cerevisiae deletion strains, locus YOL012C, strain htz1",0.651
same,normalized growth,"S. cerevisiae deletion strains, locus YOL147C, strain pex11, active compounds read low",0.906 (active)
same,normalized growth,"S. cerevisiae deletion strains, locus YOR001W, strain rrp6, active compounds read low",0.825 (active)
same,normalized growth,"S. cerevisiae deletion strains, locus YOR061W, strain CKA2, active compounds read low",0.886 (active)
same,normalized growth,"S. cerevisiae deletion strains, locus YOR069W, strain VPS5, active compounds read low",0.918 (active)
same,normalized growth,"S. cerevisiae deletion strains, locus YOR070C, strain gyp1, active compounds read low",0.859 (active)
same,normalized growth,"S. cerevisiae deletion strains, locus YOR080W, strain dia2, active compounds read low",0.959
same,normalized growth,"S. cerevisiae deletion strains, locus YOR083W, strain WHI5, active compounds read low",0.789 (active)
same,normalized growth,"S. cerevisiae deletion strains, locus YOR106W, strain vam3, active compounds read low",0.817 (active)
same,normalized growth,"S. cerevisiae deletion strains, locus YOR136W, strain idh2, active compounds read low",0.922
same,normalized growth,"S. cerevisiae deletion strains, locus YOR144C, strain elg1, active compounds read low",0.904 (active)
same,normalized growth,"S. cerevisiae deletion strains, locus YOR184W, strain ser1, active compounds read low",0.771 (active)
same,normalized growth,"S. cerevisiae deletion strains, locus YOR265W, strain rbl2, active compounds read low",0.932
same,normalized growth,"S. cerevisiae deletion strains, locus YOR270C, strain vph1, active compounds read low",0.528 (active)
same,normalized growth,"S. cerevisiae deletion strains, locus YOR290C, strain snf2, active compounds read low",0.686 (active)
same,normalized growth,"S. cerevisiae deletion strains, locus YOR316C, strain cot1, active compounds read low",0.903 (active)
same,normalized growth,"S. cerevisiae deletion strains, locus YPL051W, strain arl3, active compounds read low",0.772 (active)
same,normalized growth,"S. cerevisiae deletion strains, locus YPL078C, strain atp4, active compounds read low",0.773 (active)
same,normalized growth,"S. cerevisiae deletion strains, locus YPL106C, strain sse1, active compounds read low",0.78 (active)
same,normalized growth,"S. cerevisiae deletion strains, locus YPL240C, strain hsp82, active compounds read low",0.931
same,normalized growth,"S. cerevisiae deletion strains, locus YPL241C, strain CIN2, active compounds read low",0.917 (active)
same,normalized growth,"S. cerevisiae deletion strains, locus YPR119W, strain clb2, active compounds read low",0.907 (active)
same,normalized growth,"S. cerevisiae deletion strains, locus YPR141C, strain kar3, active compounds read low",0.882 (active)
same,normalized growth,"S. cerevisiae deletion strains, locus YPR163C, strain tif3, active compounds read low",0.756 (active)
same,normalized growth,"S. cerevisiae deletion strains, locus YPR167C, strain met16, active compounds read low",0.925
same,normalized growth,"S. cerevisiae deletion strains, strain wtn01, active compounds read low",0.87 (active)
same,normalized growth,"S. cerevisiae strains, strain wild type, active compounds read low",0.874 (active)
